# Results filed as inconclusive are left out. A call without a number means that no potency is given here. Values without a mark were called inactive. The source made the active and inactive calls. Unless noted, calls follow the shape of the dose curve; as a rule, active = well fitted curve in the direction sought with a large enough effect in the repeat runs; inconclusive = weak or mixed curves; inactive = no such curve, though single readings can be large; an effect the other way counts as inactive or inconclusive.
# Tests used:
# [1] = biological target: Retinoic acid receptor RXR-alpha (Homo sapiens) (UniProt P19793); experiment: qHTS assay to identify small molecule agonists of the RXR signaling pathway (AID 1159527; calls by dose curve; also: nearly all actives have a fitted effect of over 35% in size; also: potency is read from the fitted curve at half-maximal effect)
# In short: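 GeneBLAzer RXR-alpha-UAS-bla HEK 293T cells in 2% charcoal-stripped FBS medium were exposed to compounds for 16 hr at 37 C in agonist mode. Beta-lactamase reporter read as 460/530 nm FRET ratio after 2 hr substrate loading.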
# [2] = qHTS assay to identify small molecule antagonists of the retinoid acid receptor (RAR) signaling pathway - cell viability counter screen (AID 1159551); also: nearly all actives have a fitted effect of over 35% in size
# In short: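 Following overnight attachment, C3RL4 reporter cells received DMSO-dissolved compounds and then retinol (1 uM final). Six hours later at 37 C, ATP content was measured by CellTiter-Glo luminescence.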
# [3] = qHTS assay to identify small molecule antagonists of the retinoic acid receptor (RAR) signaling pathway (AID 1159552; also: nearly all actives have a fitted effect of over 50% in size)
# In short: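 Retinol signaling pathway inhibitors screened in C3RL4 RARE-luciferase reporter cells seeded overnight at 37 C, then compounds added with 1 uM (final) retinol as pathway substrate. After 6 hr at 37 C, luciferase luminescence read after 30 min at room temperature.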
# [4] = qHTS assay to identify small molecule agonists of the retinoic acid receptor (RAR) signaling pathway (AID 1159553)
# In short: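 Cell line C3RL4, RARE luciferase reporter. Treatment: compounds in DMSO, 6 hr, 37 C, 5% CO2, after overnight plating. Detection: luminescence, 30 min RT after reagent.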
# [5] = qHTS assay to identify small molecule antagonists of the estrogen related receptor (ERR) signaling pathway - cell viability counter screen (AID 1224818);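 also: series mostly up to about 46 µM; viability measured after 17.5 h of compound exposure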
# In short: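 Here, ERR cells are plated at 2,000 cells per well, allowed 6 h to attach, and treated with compounds in DMSO for 17.5 h at 37 C. CellTiter-Fluor is then added and fluorescence read after 30 min.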
# [6] = qHTS assay to identify small molecule antagonists of the estrogen related receptor (ERR) signaling pathway (AID 1224819;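 also: luminescence from an ERR-driven luciferase reporter measured with One-Glo reagent; series mostly up to about 46 µM; nearly all actives have a fitted effect of over 50% in size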)
# In short: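 LOPAC library screened for antagonism as reduced One-Glo luminescence in ERR reporter cells (2,000/well). Compounds were added after 6 h pre-incubation and left 18 h at 37C; reading followed a 30 min room-temperature reagent step.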
# [7] = qHTS assay to identify small molecule agonists of the estrogen related receptor (ERR) signaling pathway (AID 1224820)
# In short: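 ERR reporter cell line (from NTP), 2,000 cells/well, incubated 6 h before compound addition, then 18 h at 37 C. Luminescence measured 30 min after One-Glo reagent at room temperature.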
# [8] = qHTS assay to identify small molecule antagonists of the estrogen related receptor signaling pathway with the pleiotropic PPARgamma coactivator (PGC) cell viability counter screen (AID 1224822;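 also: series mostly up to about 46 µM; viability read after 17.5 h compound exposure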)
# In short: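 qHTS format, DMSO compound stocks pin-transferred onto PGC/ERR cells 6 h after plating; 17.5 h exposure at 37 C, then CellTiter-Fluor fluorescence.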
# [9] = qHTS assay to identify small molecule agonists of the estrogen related receptor signaling pathway with the pleiotropic PPARgamma coactivator (PGC) (AID 1224823)
# In short: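 PGC/ERR reporter cells seeded 6 h, then exposed to compounds (23 nL in DMSO) for 18 h at 37 C. One-Glo luciferase luminescence read after 30 min at room temperature.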
# [10] = qHTS assay to identify small molecule antagonists of the estrogen related receptor (ERR) signaling pathway from Tox21 library - cell viability counter screen (AID 1224834); also: nearly all actives have a fitted effect of over 30% in size
# In short: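 Viability readout (CellTiter-Fluor fluorescence, 30 min at 37 C) multiplexed with the ERR assay; cells treated 17.5 h at 37 C with compounds delivered in DMSO.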
# [11] = biological target: Luciferin 4-monooxygenase (Photinus pyralis) (UniProt P08659); experiment: qHTS assay to identify small molecule inhibitors of firefly luciferase (AID 1224835); also: series mostly up to about 120 µM; nearly all actives have a fitted effect of over 25% in size
# In short: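 Biochemical qHTS: compounds run as interplate titrations against purified firefly enzyme, with D-luciferin and ATP each at its KM concentration. Light output recorded by CCD imaging.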
# [12] = qHTS assay to identify small molecule agonists of the constitutive androstane receptor (CAR) signaling pathway - cell viability counter screen (AID 1224836); also: series mostly up to about 92 µM; nearly all actives have a fitted effect of over 45% in size
# In short: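 HepG2 cells stably carrying hCAR and a CYP2B6-2.2kb reporter; 15-concentration compounds plus PK11195 (final 0.75 uM), 23 hr at 37 C/5% CO2. Viability read by CellTiter-Fluor fluorescence.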
# [13] = qHTS assay to identify small molecule antagonists of the constitutive androstane receptor (CAR) signaling pathway - cell viability counter screen (AID 1224837); also: series mostly up to about 92 µM; nearly all actives have a fitted effect of over 45% in size
# In short: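 Fluorescence from CellTiter-Fluor served as the viability signal. Human hepatoma HepG2 cells stably bearing hCAR and CYP2B6-2.2kb received compound plus CITCO (50 nM final) for 23 hr.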
# [14] = biological target: Nuclear receptor subfamily 1 group I member 3 (Homo sapiens) (UniProt Q14994); experiment: qHTS assay to identify small molecule antagonists of the constitutive androstane receptor (CAR) signaling pathway (AID 1224838);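 also: HepG2 cells stably expressing hCAR with CYP2B6 luciferase reporter stimulated by CITCO; nearly all actives have a fitted effect of over 40% in size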
# In short: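 Quantitative HTS in double-stable HepG2-CYP2B6-hCAR cells. After 4 h plating, cells get compound (15 concentrations) and CITCO at 50 nM final, incubate 24 h at 37 C, then ONE-Glo luminescence is read.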
# [15] = biological target: Nuclear receptor subfamily 1 group I member 3 (Homo sapiens) (UniProt Q14994); experiment: qHTS assay to identify small molecule agonists of the constitutive androstane receptor (CAR) signaling pathway (AID 1224839);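 also: HepG2 cells stably carrying human CAR and a CYP2B6 luciferase reporter; series mostly up to about 92 µM; nearly all actives have a fitted effect of over 15% in size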
# In short: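 HepG2 cells stably co-transfected with hCAR and a CYP2B6-2.2kb luciferase reporter; compounds at 15 concentrations with 0.75 uM PK11195 present. After 24 hr at 37 C, luciferase read by ONE-Glo luminescence.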
# [16] = qHTS assay to identify small molecule antagonists of the estrogen related receptor signaling pathway with the pleiotropic PPARgamma coactivator (PGC) from Tox21 10K library - cell viability counter screen (AID 1224840; active = well fitted cell-killing curve with a large enough effect in the repeat runs, not every such curve was filed as active; also: nearly all actives have a fitted effect of over 40% in size)
# In short: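 Compounds in DMSO, alongside positive and negative controls, were pinned onto PGC/ERR cells (2,000 per well). Exposure lasted 17.5 hours at 37 C, followed by a 30-minute CellTiter-Fluor incubation and fluorescence reading.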
# [17] = qHTS assay to identify small molecule agonists of the estrogen related receptor signaling pathway with the pleiotropic PPARgamma coactivator (PGC) from Tox21 10K library (AID 1224842); also: nearly all actives have a fitted effect of over 15% in size
# In short: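 PGC/ERR reporter cell line, 2,000 cells per well, incubated 6 h at 37 C before 23 nL compound in DMSO was added. After 18 h at 37 C, One-Glo luminescence read following 30 min at room temperature.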
# [18] = qHTS assay to identify small molecule agonists of the RXR signaling pathway - cell viability counter screen (AID 1159529); also: series mostly up to about 77 µM; nearly all actives have a fitted effect of over 50% in size
# In short: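 RXR-alpha-UAS-bla HEK 293T cells in medium with 2% charcoal-stripped FBS were pre-incubated 5 hr, then compound-treated 16 hr at 37 C. Viability was read by CellTiter-Glo luminescence in the same wells as the beta-lactamase assay, with tetraoctyl ammonium bromide as positive control.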
# [19] = qHTS assay to identify small molecule antagonists of the estrogen related receptor signaling pathway with the pleiotropic PPARgamma coactivator (PGC) from Tox21 10K library (AID 1224841; call rule not given here; also: series mostly up to about 92 µM; actives are mostly falling curves and most rising ones were filed inactive; nearly all actives have a fitted effect of over 50% in size)
# In short: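 Compound exposure ran 18 hours at 37 C in PGC/ERR cells (2,000/well) that had first rested 6 hours in a 37 C/5% CO2 incubator. Luciferase activity was then detected with One-Glo after a 30-minute room-temperature step.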
# [20] = biological target: Thyrotropin receptor (Homo sapiens) (UniProt P16473); experiment: qHTS assay to identify small molecule agonists of the thyroid stimulating hormone receptor (TSHR) signaling pathway (AID 1224843; calls by dose curve; also: nearly all actives have a fitted effect of over 45% in size)
# In short: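 TSHR-HEK293 cells in agonist mode, 30 min room-temperature step, then cAMP measured by competitive HTRF (cAMP-d2 with anti-cAMP cryptate) after 1 h at room temperature. Tested at 15 concentrations in triplicate.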
# Sequence of Retinoic acid receptor RXR-alpha (Homo sapiens) (P19793 whole entry, looked up): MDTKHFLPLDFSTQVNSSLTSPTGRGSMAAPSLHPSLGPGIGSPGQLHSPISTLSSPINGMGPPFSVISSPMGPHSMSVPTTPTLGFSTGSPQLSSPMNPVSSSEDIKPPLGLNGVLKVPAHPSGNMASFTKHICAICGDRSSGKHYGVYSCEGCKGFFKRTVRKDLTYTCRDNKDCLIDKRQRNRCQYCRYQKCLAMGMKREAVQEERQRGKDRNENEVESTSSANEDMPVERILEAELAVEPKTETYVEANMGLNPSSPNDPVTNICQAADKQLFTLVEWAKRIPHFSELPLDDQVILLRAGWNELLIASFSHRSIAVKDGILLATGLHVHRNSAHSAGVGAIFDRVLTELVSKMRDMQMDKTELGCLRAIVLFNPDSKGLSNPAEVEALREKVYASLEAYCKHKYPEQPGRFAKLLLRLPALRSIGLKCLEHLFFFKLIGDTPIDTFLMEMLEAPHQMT
# Sequence of Nuclear receptor subfamily 1 group I member 3 (Homo sapiens) (Q14994 whole entry, looked up): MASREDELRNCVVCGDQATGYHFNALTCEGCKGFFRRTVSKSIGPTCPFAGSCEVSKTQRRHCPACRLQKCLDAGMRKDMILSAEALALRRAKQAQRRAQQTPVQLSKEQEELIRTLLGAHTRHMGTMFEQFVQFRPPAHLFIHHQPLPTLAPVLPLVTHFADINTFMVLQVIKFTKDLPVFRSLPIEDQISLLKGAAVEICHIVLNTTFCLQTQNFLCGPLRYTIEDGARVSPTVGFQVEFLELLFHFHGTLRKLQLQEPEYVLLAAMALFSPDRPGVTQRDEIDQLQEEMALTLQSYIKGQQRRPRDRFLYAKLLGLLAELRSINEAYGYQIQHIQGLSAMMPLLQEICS
# Sequence of Thyrotropin receptor (Homo sapiens) (P16473 whole entry, looked up): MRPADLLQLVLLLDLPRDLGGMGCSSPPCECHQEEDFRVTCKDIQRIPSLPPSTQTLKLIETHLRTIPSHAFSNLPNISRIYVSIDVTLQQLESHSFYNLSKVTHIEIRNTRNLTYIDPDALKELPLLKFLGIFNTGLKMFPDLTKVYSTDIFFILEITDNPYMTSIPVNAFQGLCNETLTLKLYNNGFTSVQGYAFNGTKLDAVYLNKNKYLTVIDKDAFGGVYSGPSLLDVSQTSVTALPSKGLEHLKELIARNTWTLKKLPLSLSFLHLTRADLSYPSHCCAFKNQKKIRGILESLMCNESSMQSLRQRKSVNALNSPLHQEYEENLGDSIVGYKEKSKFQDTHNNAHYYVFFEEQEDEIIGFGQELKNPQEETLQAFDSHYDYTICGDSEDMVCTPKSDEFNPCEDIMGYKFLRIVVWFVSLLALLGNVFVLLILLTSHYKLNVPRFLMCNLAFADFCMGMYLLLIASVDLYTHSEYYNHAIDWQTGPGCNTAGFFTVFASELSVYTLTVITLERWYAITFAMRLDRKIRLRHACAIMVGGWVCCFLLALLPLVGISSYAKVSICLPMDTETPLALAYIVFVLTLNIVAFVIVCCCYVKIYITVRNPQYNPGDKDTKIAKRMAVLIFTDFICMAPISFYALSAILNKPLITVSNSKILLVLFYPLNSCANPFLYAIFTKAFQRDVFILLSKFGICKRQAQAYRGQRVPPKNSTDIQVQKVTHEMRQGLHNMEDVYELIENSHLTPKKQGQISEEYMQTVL
# Sequence of Luciferin 4-monooxygenase (Photinus pyralis) (P08659 whole entry, looked up): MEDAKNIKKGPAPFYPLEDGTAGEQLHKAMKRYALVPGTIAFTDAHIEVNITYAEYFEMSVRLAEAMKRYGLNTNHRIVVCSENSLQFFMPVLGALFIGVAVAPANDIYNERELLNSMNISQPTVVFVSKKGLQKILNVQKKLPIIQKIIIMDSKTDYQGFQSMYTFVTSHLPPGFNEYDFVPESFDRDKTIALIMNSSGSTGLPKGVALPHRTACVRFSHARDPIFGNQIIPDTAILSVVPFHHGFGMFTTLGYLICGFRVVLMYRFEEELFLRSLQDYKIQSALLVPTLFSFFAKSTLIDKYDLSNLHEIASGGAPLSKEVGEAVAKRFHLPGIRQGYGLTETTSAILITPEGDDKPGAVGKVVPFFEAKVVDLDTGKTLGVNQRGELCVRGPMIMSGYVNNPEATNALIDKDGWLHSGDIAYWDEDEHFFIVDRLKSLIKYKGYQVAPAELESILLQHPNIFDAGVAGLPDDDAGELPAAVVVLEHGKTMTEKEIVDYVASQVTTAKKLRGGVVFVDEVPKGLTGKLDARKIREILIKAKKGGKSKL
smiles,measurement,setting,value
CC(=O)[C@H]1CC[C@H]2[C@@H]3CC[C@H]4C[C@H](O)CC[C@]4(C)[C@H]3C(=O)C[C@]12C,Potency,[1],inactive
same,Potency,[2],inactive
same,Potency,[3],inactive
same,Potency,[4],inactive
same,outcome,[5],inactive
same,outcome,[6],inactive
same,outcome,[7],inactive
same,outcome,[8],inactive
same,outcome,[9],inactive
same,Potency,[10],inactive
same,Potency,[11],inactive
same,Potency,[12],inactive
same,Potency,[13],inactive
same,Potency,[14],inactive
same,Potency,[15],inactive
same,Potency,[16],inactive
same,outcome,[17],inactive
CC1=C(C(=O)O)N2C(=O)[C@@H](N)[C@H]2SC1,activation,[1],0.217% [at 15.8 µM]
same,"activity change, negative = cytotoxicity",[18],1.45% [at 15.8 µM]
same,"activity change, negative = cytotoxicity",[2],-0.0172% [at 19 µM]
same,"viability change, negative = cytotoxic",[10],3.67% [at 19 µM]
same,"activity change, negative = inhibition",[11],-0.398% [at 23.6 µM]
same,"viability change, negative = cytotoxic",[12],4.01% [at 19 µM]
same,"activity, negative = inhibition",[14],17.2% [at 19 µM]
same,activation,[15],-1.84% [at 19 µM]
same,"viability change, negative = cytotoxic",[16],-5.15% [at 19 µM]
same,"activity, negative = inhibition",[19],1.75% [at 19 µM]
same,activation,[17],0.483% [at 19 µM]
same,activation,[20],0.53% [at 19 µM]
CCCCC(=O)Cl,Potency,[1],inactive
same,Potency,[18],inactive
same,Potency,[2],inactive
same,Potency,[11],inactive
same,Potency,[12],inactive
same,Potency,[13],inactive
same,Potency,[14],inactive
same,Potency,[15],inactive
same,Potency,[16],inactive
same,Potency,[19],inactive
same,outcome,[17],inactive
same,Potency,[20],inactive
C1CCC(C2CCCCC2)CC1,Potency,[1],38.9 µM (active)
same,Potency,[2],inactive
same,Potency,[3],inactive
same,Potency,[4],inactive
same,Potency,[10],inactive
same,Potency,[11],inactive
same,Potency,[12],inactive
same,Potency,[13],inactive
same,Potency,[14],inactive
same,Potency,[15],inactive
same,Potency,[19],inactive
NC(=O)c1cc([N+](=O)[O-])cc([N+](=O)[O-])c1,Potency,[1],inactive
same,Potency,[2],inactive
same,Potency,[10],inactive
same,Potency,[11],inactive
same,Potency,[12],inactive
same,Potency,[13],inactive
same,Potency,[16],inactive
same,Potency,[20],inactive
